Most compounds without a hit are left out; they make up all but 9.1% or so of the library.
mHtt clearance: clearance of mutant huntingtin inclusions, primary screen, imaging, HeLa Exon1htt(103Q)mCFP, confocal imaging; inhibition, % at 1.5 µM; aggregate imaging; zero = plate's median compound well; hit rate 0.42% among 47,000;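 active means inhibition of aggregate fluorescence above about 70%, also judged a hit by eye on the cell image, limit read from the data, passing the limit was not always enough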;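 further: cells exposed to compound for three days before fixation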
D1 mod: D1 CRE-luciferase signal change, two-sided – cell-based, HEK293 D1, dopamine EC30, D1 allosteric modulator project, primary screen | D(1A) dopamine receptor (Homo sapiens), P21728 | dopamine EC30 potentiation; actives deviate in either direction | B-score at 10 µM | hit rate 5.9% among 58,000 | AID 641, 2007;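 active means luminescence count or its row- and column-corrected plate score outside the 99.7% band of the plate's sample wells, on either side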
M1 antag: antagonists of rat M1 muscarinic receptor | CHO-M1 cells, Fluo-4 calcium, ACh EC80 antagonist mode; active compounds read low | B-score at 10 µM | hit rate 3.4% among 64,000 | Muscarinic acetylcholine receptor M1 (Rattus norvegicus), P08482 | AID 628, 2007;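 active means calcium fluorescence response, raw or row-and-column corrected B-score, differing from the plate sample mean either way at a set confidence level, mostly lower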
Target sequence (P08482 whole entry, looked up): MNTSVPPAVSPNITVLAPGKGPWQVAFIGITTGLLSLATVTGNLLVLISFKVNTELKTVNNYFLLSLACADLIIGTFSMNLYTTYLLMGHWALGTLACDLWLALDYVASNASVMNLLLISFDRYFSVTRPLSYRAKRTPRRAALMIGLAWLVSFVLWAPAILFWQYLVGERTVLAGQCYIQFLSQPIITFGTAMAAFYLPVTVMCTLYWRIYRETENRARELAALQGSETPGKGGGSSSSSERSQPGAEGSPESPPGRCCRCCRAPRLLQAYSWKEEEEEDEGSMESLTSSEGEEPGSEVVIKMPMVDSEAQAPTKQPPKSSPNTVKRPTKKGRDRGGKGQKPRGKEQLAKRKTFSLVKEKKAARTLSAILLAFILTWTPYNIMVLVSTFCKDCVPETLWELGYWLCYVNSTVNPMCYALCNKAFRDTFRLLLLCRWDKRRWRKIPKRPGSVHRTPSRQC
M1 agonist: M1 muscarinic receptor agonists, primary screen, CHO-M1 cells, Fluo-4 calcium, agonist mode | Muscarinic acetylcholine receptor M1 | AID 626, 2007 | hit rate 3% among 64,000 | B-score at 10 µM | Fluo-4 calcium fluorescence; active compounds read high;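 active means fluorescence rise, raw or as B-score row- and column-corrected plate score, outside the 99.7% band of its plate's samples, either direction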
Hits are given with their value; . = inactive; / = no result shown.

SMILES	mHtt clearance	D1 mod	M1 antag	M1 agonist
CCOC(=O)c1c(NC(=O)CSc2n[nH]c(-c3ccco3)n2)sc(C)c1C	/	6.9	.	.
COc1ccccc1NS(=O)(=O)c1cc(Cl)ccc1OC	/	.	.	.
COCCCNC(=O)C(C#N)c1nc2ccccc2nc1N1CCN(Cc2ccccc2)CC1 (configuration not stated)	/	/	.	.
COc1ccc(CN(Cc2nc3ccccc3c(=O)[nH]2)C(=O)C(C)(C)C)cc1	/	-4.9	.	.
COc1cc(CNc2ccc3[nH]c(=O)[nH]c3c2)cc(Cl)c1OCC(=O)NC(C)(C)C	.	.	.	.
COc1ccc(CN(Cc2nc3ccccc3c(=O)[nH]2)C(=O)NC2CCCCC2)cc1	.	.	.	.
O=S(=O)(CCOc1ccccc1)c1nc2ccccc2[nH]1	.	.	.	.
COCCn1c(=O)[nH]c2cc(C(=O)NCCCN3CCN(c4ccc(F)cc4)CC3)ccc2c1=O	/	-4.4	.	.
COCCCNS(=O)(=O)c1ccc2c(c1)CCN2C(C)=O	/	.	.	.
Cc1cc(C(=O)NCc2cc(C)n(C)n2)sc1-c1ccccc1	.	-3.2	.	3
CCn1cc(C(=O)NCc2ccc(C)o2)c2cc(OC)c(OC)cc2c1=O	.	-6.3	/	/
COCCn1c(SCc2nnc(-c3ccccc3)o2)nc2sc3c(c2c1=O)CCC3	.	-5	.	.
CCOC(=O)C1CCCN(C(=O)c2cn(C)c(=O)c3cc(OC)c(OC)cc23)C1 (configuration not stated)	/	.	.	.
Cn1c(C(=O)NCCCN2CCN(c3ccc(F)cc3)CC2)cc2c(=O)n(C)c3ccccc3c21	/	-5.2	.	.
CCOCCCNS(=O)(=O)c1ccc(Br)cc1	.	.	/	/
Cc1cccc(NC(=O)Nc2ccc(C#N)cc2)n1	/	-5.2	.	.
COc1cccc(C(=O)Nc2ccc(C)cc2)c1	.	-4.5	.	.
CCOC(=O)/C=C(\C)Nc1cc(C)nn1-c1ccccc1	/	-4.8	/	/
O=C1CCC(=O)N1c1nc2n(n1)C(c1ccccc1)C=C(c1ccc(Br)cc1)N2 (configuration not stated)	.	/	.	26
CCOC(=O)c1c(C)[nH]c(C(=O)CSc2ccccc2)c1C	/	-2.9	.	.
COc1ccccc1N(C(C)=O)c1nc(C)cc(C)c1C#N	.	/	/	/
Cc1nn(C(=O)c2c([N+](=O)[O-])cnn2C)c(C)c1Cl	.	/	/	/
Cc1cc(NC(=O)Nc2cc(C)nn2-c2ccccc2)n(-c2ccccc2)n1	/	.	.	.
CCN(CC)c1ccc2c(c1)CCCN2	/	-3.4	.	.
O=C(NCCN1CCCC1)c1ccc2c(=O)n(CCc3ccccc3)c(=O)[nH]c2c1	.	-3.7	.	.
SMILES	mHtt clearance	D1 mod	M1 antag	M1 agonist
CCn1c(SCC(N)=O)nc2ccccc2c1=O	.	/	.	.
COCCCN=C(c1ccco1)n1c(=S)nc(-c2ccco2)n(CCCOC)c1=S	/	/	.	.
CCOC(=O)N1CCN(C(=O)c2ccc(Cn3c(=S)[nH]c4cc5c(cc4c3=O)OCO5)cc2)CC1	.	-4.1	.	.
CCn1c(NC2CCCCC2)nc2ccccc21	/	-3.4	.	.
COc1cc(CO)cc(Br)c1OCc1cccnc1	/	-3.1	/	/
O=c1/c(=C\c2cccnc2)sc2nc3ccccc3n12	.	.	/	/
CCN(CC)c1ccc2cc(-c3nc4ccccc4[nH]3)c(=O)oc2c1	.	-3.6	-21	419
COC(=O)c1ccc(CC(=O)c2c(C)cc(O)cc2O)o1	/	.	.	.
O=C1NCCc2c1[nH]c1c(Cl)ccc(Cl)c21	.	.	.	28
CC(C)CC(=O)N1CCN(C(=O)CCC2CCCC2)CC1	.	.	.	.
Cc1cc(N2CCN(C)CC2)nc2ccc(NC(=O)c3ccc(Br)o3)cc12	/	-4.2	.	.
Oc1cccc(-c2nc3ccccc3s2)c1	.	-8.7	.	.
COc1ccc(Cl)cc1N1C(=O)C2CCCN2C1c1sccc1C (configuration not stated)	/	-2.4	.	.
CCOC(=O)C1CCN(C(=O)CCNC(=O)c2cc(OC)c(OC)c(OC)c2)CC1	.	.	.	.
O=C(CS(=O)CC(=O)N(CC(=O)NC1CCCC1)c1ccc2c(c1)OCCO2)Nc1ccc(F)cc1 (configuration not stated)	.	/	/	/
CCOc1cc(NC(=O)C2CC2)c(OCC)cc1NC(=O)c1cccnc1	/	.	.	.
O=C(CP(=O)(c1ccccc1)c1ccccc1)Nn1cnnc1	/	.	.	.
CCN1C(=S)SC(=O)C1=C1C=C(C)N(CCOC)C(C)=C1	/	-4	.	44
Cc1cc(C)c2nc(N3CCCC(C(=O)N4CCC(C(N)=O)CC4)C3)sc2c1 (configuration not stated)	.	-4.1	.	.
COc1ccc2cc3cc(C(=O)NCCCN4CCOCC4)oc3nc2c1	.	.	.	.
CCC(Sc1nc(=O)cc(N)n1CCc1ccccc1)C(=O)Nc1cc(C)on1 (configuration not stated)	/	-5.1	.	.
CCOC(=O)C(NC(C)=O)(Nc1ccc(S(=O)(=O)Nc2onc(C)c2C)cc1)C(F)(F)F (configuration not stated)	.	-6.9	.	.
CCOC(=O)c1[nH]c(C)c(C(=O)C(C)C)c1C	.	/	/	/
CCOC(=O)C1CCCN(c2cc(C)nc3cc(-c4ccc(Cl)cc4)nn23)C1 (configuration not stated)	.	/	/	/
C=CCN1CCN(C(c2cc(OC)ccc2OC)c2nnnn2CC2CCCO2)CC1 (configuration not stated)	.	.	.	.
SMILES	mHtt clearance	D1 mod	M1 antag	M1 agonist
CCCC(=O)Nc1ccccc1-c1nnc(SC)[nH]c1=O	/	.	.	.
COC(=O)c1ccccc1NC(=O)Cn1c(SC)c(F)cnc1=O	.	.	1	.
COc1ccc(C2CC(=O)C(C=NCCN3CCN(C(C)=O)CC3)=C(O)C2)cc1OC (configuration not stated)	/	.	.	.
Cc1nnc(Sc2nc(Sc3nnc(C)s3)nc(N3CCN(C)CC3)n2)s1	/	.	.	.
CCOc1ccc(NC(=O)CCC(=O)OC)cc1	.	.	.	.
Cn1c(/N=C/c2cc(Cl)ccc2O)nc2ccccc21	/	.	.	2.5
CC(=O)N1CCc2cc(NC(=O)c3ccc(C)cc3)ccc21	.	-2.6	.	.
CC1CCN(S(=O)(=O)c2ccc(NC(=O)CN3CCCC(C)C3)cc2)CC1 (configuration not stated)	.	/	/	/
CC(C)C(=O)N1CCN(c2ccc(NC(=O)c3cccs3)cc2)CC1	79	/	/	/
Clc1ccc(Nc2ncnc3c2cnn3-c2ccccc2)cc1	/	.	.	.
COC(=O)c1c(NC(=O)CCCC(=O)O)sc(C)c1C	/	.	.	.
CCOC(=O)CSc1nc(C)cc(=O)[nH]1	71	.	.	.
C=CCn1c(SCC(=O)c2ccc(Br)cc2)nnc1C(CC(C)C)NC(=O)c1cccs1 (configuration not stated)	.	/	/	/

Screening data deposited in PubChem BioAssay by several laboratories.
